# Cardiac RTF inh: cardiac RTF calcium desensitization; P19429+P45379; IANBD-labeled cardiac RTF, Ca2+ fluorescence; inhibition, % at 7.15 µM; actives 0.12% (n = 340,000); AID 493244;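 active = inhibition above the mean inhibition of all tested compounds plus 3 SD, cut at about 17% in these data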;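 note: assay run at fixed EC70 calcium of 1.6 mM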
# ANO1 activ: activators or potentiators of mouse TMEM16A chloride channel | AID 623877 | HEK293 TMEM16A/YFP-H148Q/I152L, iodide quench fluorescence; stronger effect = lower value | B-score at 10 µM | Q8BHY3 | actives 0.3% (n = 340,000);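 active = fluorescence-ratio B-score plate-corrected deviation score at least 3 library SD below zero, with starting fluorescence score within 5 deviations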;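 note: channel opened by trigger with iodide after compound preincubation; score built on the fluorescence ratio of max minus min over baseline; more negative score means more quench and so TMEM16A activation or potentiation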
# Target sequence (Q8BHY3 whole entry, looked up): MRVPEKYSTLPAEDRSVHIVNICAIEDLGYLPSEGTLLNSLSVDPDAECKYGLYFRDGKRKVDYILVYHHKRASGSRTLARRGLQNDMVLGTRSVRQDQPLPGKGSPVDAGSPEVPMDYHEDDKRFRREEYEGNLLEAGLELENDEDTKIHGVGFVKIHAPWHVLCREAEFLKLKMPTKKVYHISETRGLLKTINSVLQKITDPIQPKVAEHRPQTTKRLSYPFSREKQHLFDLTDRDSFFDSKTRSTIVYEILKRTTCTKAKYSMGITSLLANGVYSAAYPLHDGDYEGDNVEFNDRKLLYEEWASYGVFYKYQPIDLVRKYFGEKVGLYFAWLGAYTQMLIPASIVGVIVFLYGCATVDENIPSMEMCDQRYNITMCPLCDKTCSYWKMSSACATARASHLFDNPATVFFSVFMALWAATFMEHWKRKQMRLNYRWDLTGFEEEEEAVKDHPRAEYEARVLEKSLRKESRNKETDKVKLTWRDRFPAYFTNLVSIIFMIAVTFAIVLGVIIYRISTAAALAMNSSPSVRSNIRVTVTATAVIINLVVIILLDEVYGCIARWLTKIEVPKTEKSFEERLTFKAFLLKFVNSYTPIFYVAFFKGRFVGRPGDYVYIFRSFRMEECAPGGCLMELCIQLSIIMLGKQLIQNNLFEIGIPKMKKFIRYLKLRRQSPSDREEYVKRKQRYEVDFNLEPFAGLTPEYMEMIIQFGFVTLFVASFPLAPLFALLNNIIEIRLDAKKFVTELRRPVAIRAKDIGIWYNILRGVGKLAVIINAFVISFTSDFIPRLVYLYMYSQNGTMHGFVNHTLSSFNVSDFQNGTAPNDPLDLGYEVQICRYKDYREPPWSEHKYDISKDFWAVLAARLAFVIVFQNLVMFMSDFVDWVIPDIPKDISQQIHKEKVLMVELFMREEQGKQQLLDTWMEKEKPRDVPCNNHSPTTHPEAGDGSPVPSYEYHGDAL
# cardiac RTF act: cardiac RTF calcium sensitization; P19429+P45379; IANBD-labeled TnC RTF fluorescence at EC20 calcium; 0% EC20 calcium, 100% full calcium; activation, % at 7.2 µM; actives 0.24% (n = 340,000); AID 493008;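 active = activation above the mean over all tested compounds plus 3 SD, cut at about 30% in these data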;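 note: rise in fluorescence read as greater calcium sensitivity of cardiac thin filaments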
# CRFBP-R2 agonist: CRF-BP/CRF-R2 complex agonism | HEK293 CRF-R2/CRF-BP, calcium dye fluorescence (FLIPR); percent of saturating CRF peptide response | activation, % at 13.2 µM | actives 0.46% (n = 350,000);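 active = activation of at least 50%, plus an integration ratio under a set limit after plate pattern correction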;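 note: plate controls were neutral control wells without compound for no effect and CRF at EC100 for full effect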
# TMEM16A inh: blocks the mouse calcium-activated chloride channel TMEM16A | normalized B-score (activity score, 25-100; higher = stronger inhibition) at 10 µM | actives 1.2% (n = 310,000) | Q8BHY3 | HEK293 TMEM16A/YFP iodide influx fluorescence, ionomycin;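 active = ratio plate-corrected score three or more library SD toward inhibition, starting fluorescence score within five deviations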;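 note: score derived from kinetic fluorescence span divided by baseline fluorescence per well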
# CRFBP-R2 block: CRF-BP/CRF-R2 complex antagonism. inhibition, % at 11.8 µM. HEK293 CRF-R2/CRF-BP, CRF-induced calcium fluorescence. actives 0.59% (n = 350,000). AID 588475;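 active = inhibition of the ligand-induced calcium signal above about 50% at the single tested concentration, limit read from the data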
# * = called active by the depositor; i = inactive; / = not tested or not shown; ! = a repeat was not active. Hits are enriched below; roughly 2.4% of the tested compounds scored in any of these assays.
SMILES,Cardiac RTF inh,ANO1 activ,cardiac RTF act,CRFBP-R2 agonist,TMEM16A inh,CRFBP-R2 block
Clc1ccc2[nH]c3c(NCC4CCCO4)ncnc3c2c1 (stereo not drawn),/,/,/,/,100*,/
COc1ccc(NC(=S)NC(NC(=O)c2cccc3ccccc23)C(Cl)(Cl)Cl)c([N+](=O)[O-])c1 (stereo not drawn),-5,-7.4*,1,-1,i,-10
Cc1ccc(Cn2ncc3c(N4CCN(C)CC4)ncnc32)cc1,-4,i,2,-1,i,-4
CC(C)COP(=O)(OCC(C)C)C(Nc1ccccc1)c1ccccc1 (stereo not drawn),-5,i,-12,1,25*,-21
COc1ccc(NC2CCCN(C(=O)CCC(=O)c3ccc(F)cc3)C2)cc1 (stereo not drawn),5,i,-2,-3,i,-12
COc1ccc(CNc2ncnc3c2[nH]c2ccccc23)cc1,/,i,/,15,i,-6
Cc1cc(=O)[nH]c2ccc(Cl)cc12,-3,i,2,1,i,16
Cc1ccc(CNC(=O)C2CCCN(S(=O)(=O)c3ccc(-n4cnnn4)cc3)C2)cc1 (stereo not drawn),-3,i,-2,-1,i,21
C=CCCC(=O)N1CCC(n2nccc2NC(=O)c2ccc(OC)cc2)CC1,-5,i,-8,0,i,66*
CCOC(=O)C(C)On1c(-c2ccccc2)nc2ccc([N+](=O)[O-])cc21 (stereo not drawn),6,i,5,-3,i,19
COc1cccc(NC(=O)Nc2cc(C(=O)O)ccc2N2CC3CC(C2)c2cccc(=O)n2C3)c1 (stereo not drawn),0,i,6,-1,i,-4
CCC(C)Sc1ccc([C@H]2N[C@@](Cc3ccccc3)(C(=O)OC)[C@H]3C(=O)N(CC)C(=O)[C@@H]23)cc1 (stereo partly drawn),-39,i,-12,5,i,-37
Cc1nc2ccccc2nc(C)c1=NOCc1ccccc1Cl,3,i,-4,-1,i,51*
Cc1ccc([N+](=O)[O-])cc1NC(=O)CSc1nnc(C)n1CC1CCCO1 (stereo not drawn),6,i,-2,-2,i,4
CN(Cc1ccccn1)C(=O)C1CCC(=O)N(Cc2cccc(C(F)(F)F)c2)C1 (stereo not drawn),-1,i,-1,5,i,53*
COc1ccc(OC)c(/C=N\NC(=O)CSc2nnc(CCCc3ccc(OC)c(C)c3)o2)c1,0,i,-3,0,100*,31
O=C(NCC1CCCO1)c1ccc2c(=O)n(CC3CCCO3)c(SCC(=O)N3CCCC3)nc2c1 (stereo not drawn),-10,i,12,0,i,-5
CCOC(=O)CCC(=O)NNC(=O)c1ccc(NC(=O)c2ccccc2)cc1,3,-6.8*,-7,-1,i,4
Cc1ccc(-c2nc(N)c3c(-c4ccc(C)cc4)nn(C(C)(C)C)c3n2)cc1,-11,i,2,-1,100*,-14
COc1ccc(CCNc2nc(C)nc3c2oc2ccccc23)cc1OC,-16,i,2,-1,i,4
Cc1cccc(-n2nc3c(c2NC(=O)c2ccc4c(c2)OCO4)CS(=O)(=O)C3)c1C,0,i,-2,-1,i,3
C=CCSC1=N/C(=C\c2cc(OCC)c(OC(C)=O)c([N+](=O)[O-])c2)C(=O)S1,5,i,1,-1,i,53*
O=C(NNC(=O)c1cccc(S(=O)(=O)Nc2ccccc2F)c1)c1ccncc1,/,/,/,4,/,-38
CCCOC(=O)c1ccc(Oc2cn[nH]c2-c2ccc(OCC)cc2O)cc1,-4,i,-3,-5,i,107*
CC1(C)Cc2c(sc(/N=C/N3CCCCCC3)c2C#N)C(C)(C)N1,-5,i,7,4,i,-16
SMILES,Cardiac RTF inh,ANO1 activ,cardiac RTF act,CRFBP-R2 agonist,TMEM16A inh,CRFBP-R2 block
Cc1nn(-c2ccccc2)c(Cl)c1/C=N/Nc1nc2ccccc2[nH]1,1,-7.3*,9,-1,i,23
O=C(NCN1CCOCC1)c1cnccn1,-1,i,-2,1,i,14
C=CCOc1c(CNc2cccc(C(=O)O)c2)cccc1OCC,-5,i,1,-1,i,64*
COc1ccc(-c2csc(NC(=O)c3ccccc3F)n2)cc1,-11,i,-2,1,i,-3
Nc1nc(F)nc2c1ncn2[C@@H]1O[C@H](CO)[C@@H](O)[C@H]1O,-27,i,5,-1,i,19
O=C(COC(=O)CC(c1ccccc1)c1ccccc1)NCc1ccc(Cl)cc1,7,i,-4,160*,i,-171
CCOC(=O)c1c(-c2ccccc2)csc1NC(=O)C1CCCO1 (stereo not drawn),1,i,5,-1,i,0
COc1ccccc1N1C(=O)C2C(C(=O)c3ccccc3)=NN(c3ccc(C)cc3)C2C1=O (stereo not drawn),/,i,/,91*,i,-65
COc1ccc(C2CCCN2C(=O)Nc2ccc(C)c(C)c2)cc1OC (stereo not drawn),-12,i,-1,-1,i,80*
Cn1c(=O)c(Nc2ccc(O)cc2)c2c3c(cccc31)C(=O)c1ccccc1-2,-56,i,50*,9,i,3
COC(=O)c1cc(OC)c(OC)cc1NC(=O)c1ccco1,-6,i,4,1,i,76*
CCN=C(NCC)SC1CC(=O)N(c2cccc(OCC)c2)C1=O (stereo not drawn),-29,-9.4*,-6,2,i,-3
CSc1nc2cc(Oc3cccc(Cl)c3Cl)c(Cl)cc2[nH]1,13,i,3,-1,100*,23
CC[C@@H](C)[C@H](CNC)NC[C@@H](Cc1cccc2ccccc12)NCCc1cccc(C(F)(F)F)c1,9,i,0,26,100*,-38
Cc1ccc(S(=O)(=O)N2CCC(c3nc4c(nnn4Cc4ccccc4)c(=O)[nH]3)CC2)cc1,/,i,/,2,i,64*
CSCCCNC(=S)N(C)CC(=O)Nc1ccc(C)cc1,4,i,2,0,i,-16
N/C(=N/O)c1ccccc1N1CCC(Cc2ccccc2)CC1,1,i,-4,1,25*,-21
CCOc1ccc(C2C=C(c3ccc(C)cc3)Nc3nnnn32)cc1 (stereo not drawn),-76,i,54*,69*,i,-30

# From PubChem BioAssay
